Fluorescence intensity data for 59 compounds are collected here from PubChem BioAssay AID624483 (NMMLSC, 2012).

Structures are written as SMILES. Out of some 360,000 compounds screened, about 11,000 (3.1%) were called active. Inconclusive results (about 2%) are left out. This excerpt belongs to a sample that is enriched for actives. A number with no mark means an inactive call. Rule as the data show it: active = fluorescence intensity above about 16000; inconclusive = no clear call, values can overlap the other calls; inactive = below that.

This assay can be described thus: counter-screen for toxin protease inhibitors: compound fluorescence, primary screen, artefact control for toxin protease inhibitor project, biochemical, multiplex microsphere, HTS (AID 624483). The settings on record: compound autofluorescence counterscreen, microsphere flow cytometry; active compounds read high. In general terms: The purpose of a counterscreen is to sort out artefacts and off-target activity.
With `O=C1C(Cl)=C(N2CCOCC2)C(=O)N1c1ccccc1`, the fluorescence intensity is 5720. The result for `Cn1cnc(S(=O)(=O)Nc2ccc3c(c2)OCCO3)c1` reads 3290; that for `CCOC(=O)C1(S(=O)(=O)c2ccc(Cl)cc2)CCN(Cc2ccccc2)CC1`, 22200 (active); that for `c1ccc2c(c1)C(=NC1CCCCC1)NC2=NC1CCCCC1`, 8360. As for `O=[N+]([O-])c1ccc(CN2CC(N3CC=CC3)CS2(=O)=O)cc1` (centres undefined), the fluorescence intensity is 6550. For `C/C(=N\O)C1(C)N(O)C(C)(C)C(c2ccc(Br)cc2)=[N+]1[O-]` (centres undefined) the value was 25600 (active); for `Cc1ccc(Cn2cc(CN3CC(N4CCN(C)CC4)CS3(=O)=O)nn2)cc1` (centres undefined), 5630. Consider `Cc1ccc(SCc2cc(=O)[nH]c(N3CCCCC3)n2)cc1`, for which the fluorescence intensity is 4420. For `CC1(C)C(=O)C2(CCCCC2)C(=O)OC1c1cccs1` (centres undefined) the value was 20700 (active); for `O=C(CCl)Nc1ccc(Sc2ccc(NC(=O)CCl)cc2)cc1`, 4330. For `COC(=O)c1ccc(C(=O)OC)c(NC(=S)N2CCCCC2)c1` the value was 5240; for `CCN(CC)C(=O)C(=O)c1cn(CC(=O)NCc2ccc3c(c2)OCO3)c2ccccc12`, 4830; for `Cn1c(=O)c2cc(NC(=O)NCCc3cccs3)ccc2n1Cc1cccc(C(F)(F)F)c1`, 3800. In the case of `Cc1cc(C)c(C)c(S(=O)(=O)Nc2cccnc2)c1C`, the fluorescence intensity is 6330. With `Cc1ccc(NC(=O)CSc2nnc(COc3ccccc3C)o2)cc1`, the fluorescence intensity was 3160.

On to `CC(=O)Nc1cccc(-c2ccnc3c2CC(C)(C(=O)NCc2ccco2)O3)c1` (centres undefined), for which the fluorescence intensity was 3800. As to `CCOC(=O)CC1=C(C(=O)OCC)C2(C(=O)N1)C(C(=O)OC)=C(N)Oc1ccccc12` (centres undefined), the fluorescence intensity is 4280. The result for `NNC(=O)CSc1nnc(-c2ccccc2)n1-c1ccccc1` reads 3710; that for `c1nnc2c3c4c(sc3ncn12)CCC4`, 23300 (active); that for `CCN(CCN(C)C)C(=O)c1ccc2nc(C)c(N(C)C(=O)CCc3ccccc3)n2c1`, 3720. Consider `O=C(O)CCC(=O)N(Cc1ccco1)c1nc(-c2ccccc2)cs1`, for which the fluorescence intensity was 22500 (active). With `COc1ccc(CN2CC(C(=O)NC3CCCCC3)CC2=O)cc1` (centres undefined), the fluorescence intensity was 4380. The result for `Cn1cc(CCC(=O)NC2CC2)c2ccccc21` reads 3960; that for `C[C@@H]1CN([C@@H](C)CO)C(=O)c2c(c3ccccc3n2C)-c2ccccc2CO[C@H]1CN(C)C(=O)C1CC1`, 3570. The result for `OCCC1CN(Cc2ccc3nsnc3c2)CCN1C1CCCCC1` (centres undefined) reads 2180; that for `CCSc1nc(=S)n(CC)c(C)c1C(C)=O`, 19400 (active); that for `Cc1cc(Br)cn2c(Cc3ccccc3C(F)(F)F)c(-c3ccc(Cl)cc3)nc12`, 5850. `CCC(C(=O)Nc1ncccn1)(C(F)(F)F)C(F)(F)F`: the fluorescence intensity is 3150. `Cc1ccc(NC(=S)N/N=C2/CCCc3c(C)cc(C)cc32)cc1`: the fluorescence intensity is 20600 (active). `CCOc1ncccc1C(=O)OCC(=O)N1c2ccccc2CC1C` (centres undefined): the fluorescence intensity is 3090. `Cc1ccc(C(NC(=O)C2CCN(CCOc3ccc(Cl)cc3Cl)CC2)c2ccccn2)cc1` (centres undefined): the fluorescence intensity is 3690. The result for `COc1cccc(NC(=O)C2(C)CCN2C(=O)CCC2CCCC2)c1` (centres undefined) reads 2920. The result for `COc1ccc(-c2nc3ccc(Br)cn3c2Cc2ccc(C)cc2)cc1OC` reads 4350.

Consider `Cc1ccc(-c2csc(SCC(=O)Nc3cc(C)on3)n2)cc1`, for which the fluorescence intensity is 17800 (active).

`COc1c(O)ccc2c1CN1CCc3cc4c(cc3C1C2)OCO4` (centres undefined): the fluorescence intensity is 4960. The result for `C=CCn1c(N)cc(=O)nc1SCC(=O)Nc1cccc2ccccc12` reads 4460; that for `COc1ccc(O)c(/C=N/N=C/c2cccc([N+](=O)[O-])c2)c1`, 3450.

As for `OC(c1nc2ccc(F)cc2[nH]1)C(O)c1nc2ccc(F)cc2[nH]1` (centres undefined), the fluorescence intensity is 3790. For `COCCCn1c(SCC(=O)Nc2ccccc2)nnc1-c1ccncc1` the value was 3490. Take `CNC(=O)c1nnc(Cc2ccc(Cl)cc2)o1`: the fluorescence intensity was 4900. For the compound `Cc1ccc(CNC(=O)c2ccc3c(c2)S(=O)(=O)c2ccccc2C3=O)cc1`, the fluorescence intensity is 3750. Turning to `CCc1cccc(C)c1NC(=O)CSc1nnc(-c2ccco2)n1N`, the fluorescence intensity is 23800 (active). On to `CCOc1cc(S(=O)(=O)NC2CC(C)(C)NC(C)(C)C2)ccc1F`, for which the fluorescence intensity is 4220. On to `Nc1[nH]c(C(=O)c2ccccc2)c(-c2ccncc2)c1C(=O)NCc1cccc2ccccc12`, for which the fluorescence intensity was 5030. Consider `O=C(O)Cc1ccc(NC(=O)c2cccs2)cc1`, for which the fluorescence intensity was 19700 (active). In the case of `CCOc1cc(C)c(S(=O)(=O)NCc2ccccn2)cc1C`, the fluorescence intensity was 3700.

With `CC1(C(=O)NS(=O)(=O)c2cccc(F)c2)CCN1C(=O)Cc1cc(F)ccc1F` (centres undefined), the fluorescence intensity is 3880. The result for `Oc1ccc2ccc3cccc[n+]3c2c1` reads 4220; that for `COc1cccc(-c2cnc(C(O)c3ccccc3OC)[nH]2)c1` (centres undefined), 4140; that for `O=c1c2ccccc2nc(-c2ccccc2)n1-c1ccccn1`, 4770.

As for `CSc1ccc(CNC(=O)C2(C)CCCN2C)cc1` (centres undefined), the fluorescence intensity was 3920. For `Cc1cccc(OCCNC(=O)CSc2ccc(C(F)(F)F)cc2[N+](=O)[O-])c1`, the fluorescence intensity was 2620. The result for `NC(=O)COc1ccc2c3c(c(=O)oc2c1)CCCCC3` reads 24300 (active); that for `CCCS(=O)(=O)NC(=O)C1(C)CCN(C(=O)c2sccc2C)C1` (centres undefined), 3570. `O=C(CSc1nnc(-c2cccnc2)n1CCc1ccccc1)NCc1ccccc1`: the fluorescence intensity was 2870. For `Cc1cc(Cl)ccc1-c1nc(NCCN(C)C)nc2ccsc12` the value was 2870. The result for `CCC(=O)N1Cc2cc(C(=O)NCc3cccc(F)c3)nc(-c3cccc(C4=CCCC4)c3)c2[C@H]1CCO` reads 5960; that for `COc1ccc(C(=O)CSc2nnc(COc3ccccc3)n2Cc2ccco2)cc1`, 23900 (active); that for `O=C(CNS(=O)(=O)c1ccccc1)N1CCN(C(=O)c2ccco2)CC1`, 5790.
